Measured values: the supplement of paper PMC8877412
Counter-ions that a name gives are not always drawn. ± gives the uncertainty stated by the source.

The compounds below were run on NCC-PMP1-C1 (assay: cell viability relative to DMSO control; higher = less growth inhibition). Details: 10 µM; 72 h.
Procedure: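 NCC-PMP1-C1 pseudomyxoma peritonei cells were seeded in 384-well plates coated with Matrigel and MEF (1e4 cells). Viability was read after 72 h by CCK-8 and expressed as % of the DMSO control, mean ± SD of duplicates.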

| SMILES | cell viability |
| --- | --- |
| CNC(=O)c1ccc(N2C(=S)N(c3ccc(C#N)c(C(F)(F)F)c3)C(=O)C2(C)C)cc1F [Enzalutamide (MDV3100)] | 99.7 ± 15% |
| NC(=O)NO [Hydroxyurea] | 136 ± 8.1% |
| CO[C@H]1C[C@@H]2CC[C@@H](C)[C@@](O)(O2)C(=O)C(=O)N2CCCC[C@H]2C(=O)O[C@H]([C@H](C)C[C@@H]2CC[C@@H](OCCO)[C@H](OC)C2)CC(=O)[C@H](C)/C=C(\C)[C@@H](O)[C@@H](OC)C(=O)[C@H](C)C[C@H](C)/C=C/C=C/C=C/1C [Everolimus (RAD001)] | 83.3 ± 7.4% |
| COc1cccc2c1C(=O)c1c(O)c3c(c(O)c1C2=O)C[C@@](O)(C(=O)CO)C[C@@H]3O[C@H]1C[C@H](N)[C@H](O)[C@H](C)O1 [Doxorubicin (Adriamycin)] | 3.06 ± 0.067% |
| COc1c2ccoc2cc2oc(=O)ccc12 [Bergapten] | 87.3 ± 5% |
| COc1ccc2c(c1OC)C(=O)O[C@@H]2[C@H]1c2c(cc3c(c2OC)OCO3)CCN1C [Noscapine HCl] | 90.5 ± 4.2% |
